Compound in this assay: CC(C)c1cccc(C(C)C)c1N1C(=O)c2ccc(O)cc2C1=O
The assay is described as follows: reporter fold induction vs vehicle; higher = higher reporter activity. Here is the method:
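Attagene multiplexed transcription-factor reporter assay (48 cis response elements and 25 trans nuclear-receptor constructs) treated with 5HPP-33 at 8 concentrations (0.091–200 µM). The response is fold induction of reporter activity relative to vehicle control. Cell line and time not stated in the paper; tested in ToxCast Phase II for this study.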

Consider 5 targets from the supplement of paper PMC3616981.

On to E_Box_CIS, for which the reporter fold induction by setting is: (0.091 µM) 1.04; (0.274 µM) 0.955; (0.823 µM) 1.02; (2.469 µM) 0.967; (7.407 µM) 1.11; (22.22 µM) 0.945. The reporter fold induction was found to be 1.06 (66.67 µM) and 0.895 (200 µM).
For the target EGR_CIS, the reporter fold induction came out at 1.05 (0.091 µM); 0.979 (0.274 µM); 0.95 (0.823 µM); 0.927 (2.469 µM); 1.1 (7.407 µM); 1.2 (22.22 µM). The reporter fold induction reads like this: (66.67 µM) 1.64; (200 µM) 2.7.
On to M_32_CIS, for which the reporter fold induction reads like this: (0.091 µM) 1.02; (0.274 µM) 0.981; (0.823 µM) 1; (2.469 µM) 1.02; (7.407 µM) 0.972; (22.22 µM) 0.978. In addition, the reporter fold induction reads like this: (66.67 µM) 1.12; (200 µM) 1.02.
For the target PXR_TRANS, the reporter fold induction amounted to 1.15 (0.091 µM); 2.07 (0.274 µM); 3.25 (0.823 µM); 4.39 (2.469 µM); 3.39 (7.407 µM); 3.71 (22.22 µM). For the same target, the reporter fold induction is 3.61 (66.67 µM) and 1.33 (200 µM).
On to ERE_CIS, for which the reporter fold induction (0.091 µM) is 1.55; the reporter fold induction (0.274 µM) was determined as 2.27; the reporter fold induction (0.823 µM) was 1.01; the reporter fold induction (2.469 µM) was 0.967; the reporter fold induction (7.407 µM) worked out at 4.09; the reporter fold induction (22.22 µM) is 3.27. Further, the reporter fold induction reads like this: (66.67 µM) 4.08; (200 µM) 0.978.
